In ChEMBL document CHEMBL3988442, “University of Dundee, Small-Polar-MMV Screening Library” (2021):
In all, about 48,000 compounds went through this assay and about 13,000 (27%) showed an effect of 50% or more. Some of the results follow.

Test system: Wolbachia pipientis
Assay: Anti-Wolbachia Cell-Based Screen
Type: functional
Design: scale not given: in the data most compounds retested in dose-response had high values
Settings: 5 µM

Row | SMILES | Percent Effect [%]
1 | CC(C)Sc1ccc(C(C)NC(=O)Cn2cccnc2=O)cc1 (stereo not drawn) | -6.353
2 | CC(OCC(F)(F)F)C(=O)N1CCCCC1 (stereo not drawn) | -2.646
3 | O=C(NCC1CCCN(Cc2cccc3nonc23)C1)c1ccc[nH]1 (stereo not drawn) | 22.2
4 | COC(=O)CS(=O)(=O)CCC(=O)N1CCCC1c1ccsc1 (stereo not drawn) | 0.3686
5 | Cc1ccc(NC(C)C(=O)N(C)Cc2cccc(F)c2)cc1C(N)=O (stereo not drawn) | -12.41
6 | O=C(NCCOc1ccc(F)c(F)c1)NCc1ccncc1 | -13.71
7 | CCC1CN(C(=O)c2ccc(O)c(C)c2)CCN1C(C)C (stereo not drawn) | -1.675
8 | CC(C)N(C)Cc1cnc2n1CCN(C(=O)Cc1ccccn1)C2.O=C(O)C(F)(F)F.O=C(O)C(F)(F)F | 116.4
9 | COCC1(NC(=O)Nc2nc(C)ns2)CCCC1 | -4.167
10 | O=C(CCS(=O)(=O)C1CCCC1)NCCc1ccc2c(c1)OCCO2 | -0.351
11 | CCCS(=O)(=O)N1CCC(NCc2c(C)nn(C)c2OC)CC1 | -2.561
12 | CN(CCO)CC1COCCN1C(=O)C1(c2cccs2)CCCC1.O=CO (stereo not drawn) | 2.363
13 | N#Cc1ccccc1C(=O)N1CCC2(CC(=O)NC2=O)C1 (stereo not drawn) | -23.72
14 | Cn1ccnc1-c1noc(NCc2ccccc2)n1 | -0.05664
15 | CCC(NC(=O)c1nn(C)cc1C(=O)O)c1ccc(C)cc1C (stereo not drawn) | 113.8
16 | CN1CCCN(CCCNC2CCc3cc4c(cc32)OCCO4)CC1 (stereo not drawn) | -2.164
17 | CCOCC(=O)N1CSCC1C(=O)N(C)Cc1ccco1 (stereo not drawn) | 113.6
18 | O=S(=O)(N1CCCCC1)N1CCC(Oc2cnccn2)CC1 | 106.7
19 | Cc1cc2n(n1)CC(CNCc1cnn(-c3ccccc3)c1)CN2 (stereo not drawn) | -14.73
20 | COCc1cccc(CNC(=O)CN2CCCC2c2noc(C)n2)c1 (stereo not drawn) | -0.5396
21 | CS(=O)(=O)N1CCCC12CCCN(C(=O)c1ccc3c(c1)OCO3)C2 (stereo not drawn) | -9.352
22 | Cc1cc(C)n(C2CCCN(C(=O)c3ccn(C)c(=O)c3)C2)n1 (stereo not drawn) | -8.273
23 | CCN1CCC2(CC1)CC(COC)N(Cc1csc(C)n1)C2.O=C(O)C(F)(F)F.O=C(O)C(F)(F)F (stereo not drawn) | 21.22
24 | CN(Cc1ccc(C#N)cc1)Cn1nccc1-c1cccnc1 | 11.16
25 | O=C1C=CC=N/C1=C(/O)NCCNS(=O)(=O)N1CCCCCC1 | -2.703
26 | Cc1cc(CNc2cc(Cl)ccc2OCCS(C)(=O)=O)no1 | 12.16

Row | SMILES | Percent Effect [%]
27 | Cc1cc(C)n(C2CN(CC(O)Cn3cccn3)C2)n1 (stereo not drawn) | -3.488
28 | CSCC(C)NCc1ccc2[nH]c(C)c(C)c2c1 (stereo not drawn) | 7.257
29 | CC(C)C(C(=O)N1CCCN(Cc2nccn2C)CC1)N1CCCC1 (stereo not drawn) | 74.16
30 | COc1ccc(C(C)NC(=O)NCCNc2ccccn2)c(OC)c1 (stereo not drawn) | 23.68
31 | CCc1ccc(CN(C)c2ccc(-c3nc(COC)no3)cn2)nc1 | -21.07
32 | Cc1cc(CNC(=O)NCCOc2ccc(F)c(F)c2)on1 | -11.19
33 | CC(=O)c1cc(CN2C[C@H]3CC[C@@H]2CN(S(=O)(=O)N(C)C)C3)cs1 | -15.69
34 | Cc1nc(COC[C@@]23CCC[C@@H]2CN(Cc2cnn(C)c2)C3)cs1 | 93.55
35 | Cc1cc(C(=O)N2CC[C@H]3[C@H]2CCN3S(C)(=O)=O)c(C)o1 | 109.3
36 | Cc1ccc(-c2ccnc(N3CCC4(CC3)CNC(=O)C4)n2)c(C)n1 | -12.24
37 | CC(C)Cc1nc(CCn2ccc(=O)[nH]c2=O)n(-c2ccccn2)n1 | 0.8317
38 | Cc1ncc(C(=O)N2CC(C(=O)N3CCCCCC3)C2)c(C)n1 | 132.1
39 | CC(C)CC1SCC(=O)Nc2c1cnn2C(C)C (stereo not drawn) | 1.479
40 | CCn1nc(CC(C)C)cc1C(=O)NCCS(=O)(=O)N(C)C | 162.2
41 | Cc1cc(-c2ccc(=O)n(CCNC(=O)C3CCC3)n2)c(C)o1 | 82.02
42 | COCCc1noc(CN(C)c2cc(C)ncn2)n1 | -9.011
43 | COCCOC[C@]1(CNC(=O)c2ccc(OC)cc2)C[C@@H](O)[C@@H](O)C1 | -0.4241
44 | O=C(N[C@@H]1CCN(c2nc3ccccc3o2)C[C@H]1O)c1cnccn1 | 6.046
45 | CNC(=O)[C@@H]1CC[C@@H]2[C@@H](CCN2Cc2cn(C)c3ccccc23)O1.O=C(O)C(F)(F)F | 12.94
46 | CC(=O)N1CCc2ccc(S(=O)(=O)N3CCCCC3C)cc21 (stereo not drawn) | -39.69
47 | O=C(CCNC(=O)c1ccoc1)Nc1cc(F)cc(F)c1 | -8.538
48 | Cc1ccccc1-c1noc(CN2CCC(c3ccn[nH]3)CC2)n1 | -44.64
49 | COCCCN1CC2(CCCN(c3ncc4nc[nH]c4n3)C2)CCC1=O (stereo not drawn) | -4.995
50 | Cc1c(C(=O)OCC2CC(=O)N(c3ccccc3)C2)cnn1C(C)C (stereo not drawn) | 4.999
51 | CC(NC(=O)CCn1cccn1)c1cccs1 (stereo not drawn) | -33.21
52 | Cc1ccc(N(C)Cc2nnnn2C2CC2)c(C)c1 | -2.761

Row | SMILES | Percent Effect [%]
53 | Cc1nc(CO[C@H]2CN(C(=O)c3cccnc3)[C@@H]3COC[C@H]23)cs1 | -38.06
54 | CCCC(C)NCc1cnc(-c2cccc(C)c2)nc1 (stereo not drawn) | 4.812
55 | Cc1nc(C2CCN(C)CC2)cc(N2CCOc3ccc(Cl)cc3C2)n1 | -7.272
56 | COc1ccc(OCc2cc(C(=O)N3CCN[C@H](C)C3)n[nH]2)c(Cl)c1 | -13.06
57 | CCOCc1ncn2c1CN(C(=O)Nc1ccc(CC)cc1)CC2 | 108
58 | COc1cc(C)nc(N2CCN(C(=O)c3ccn(C)c(=O)c3)CC2)n1 | 111.9
59 | CC(=O)c1ccc(Cl)c(Cl)c1OCC(=O)NC(C)C | -9.893
60 | Cc1ccn(-c2ccc(NCc3ccnc(N4CCCCC4)c3)nn2)n1 | 4.336
61 | Cc1n[nH]c(C2CN(C(=O)c3ccon3)CCO2)n1 (stereo not drawn) | -8.521
62 | CC(C(=O)N1CCOCC1)n1nc(-c2cccs2)cc(N)c1=O (stereo not drawn) | 87.73
63 | Cc1ccc(Oc2ncccc2C(=O)N(C)CC2OCCO2)c(C)c1 | 132.9
64 | COCc1ncn2c1CN(C(=O)Nc1ccccc1)CC2 | 105.1
65 | CC1(C)OC(=O)N(CCCOc2ccc(F)cc2)C1=O | 96.74
66 | CN1CCC(NC(=O)c2cc(C3CCCCC3)nc3ccccc23)CC1 | 113.5
67 | COCCN1CCC(C(=O)N(C)CCOc2ccc(C)cc2Cl)C1 (stereo not drawn) | -22.94
68 | COc1ccc(S(=O)(=O)NCCCc2nnc3nc(C)cc(C)n23)cc1 | 128.4
69 | COCC(=O)N1CCC(C(=O)Nc2ccc(S(N)(=O)=O)cc2)CC1 | -0.7847
70 | CC(C)COCC1CN(Cc2ccc3c(c2)OCO3)Cc2ncn(C)c21.O=C(O)C(F)(F)F.O=C(O)C(F)(F)F (stereo not drawn) | 29.31
71 | COCCN1CCN(CC(C)(O)c2cccc(C(F)(F)F)c2)CC1 (stereo not drawn) | 78.04
72 | COC1CN(C(=O)OCC(C)C)CCC(=O)N(C)c2ccccc21 (stereo not drawn) | 62.93
73 | CCOc1ccc(NC2CCN(C(C)C)C2=O)cn1 (stereo not drawn) | -21.57
74 | O=C(NCCn1ccnc1C1CCOC1)c1cccnc1 (stereo not drawn) | -7.177
75 | Cc1cc(NC(=O)NCC(O)c2ccc(Cl)cc2Cl)n(C)n1 (stereo not drawn) | 1.838
76 | CC(=O)N1CCN(C(=O)CCNc2snc(Cl)c2C#N)CC1 | -5.282
77 | CCN1CCn2c(C)cnc2C12CCN(C(=O)c1ccc(Cl)cc1)CC2.O=C(O)C(F)(F)F | -23.96
78 | Cn1cnn(CC(=O)NCc2ccccc2F)c1=O | -8.996

Row | SMILES | Percent Effect [%]
79 | O=S(=O)(Cc1ccccc1)NCCNc1ccc(-n2cccc2)nn1 | 11.81
80 | COCCc1noc(CN2CCCC(Cn3cncn3)C2)n1 (stereo not drawn) | 89.51
81 | CCSCc1nc(O)c2nnn(C3CCN(Cc4ccco4)CC3)c2n1 | 93.96
82 | CCn1cc(S(=O)(=O)Nc2nc3c(s2)CC(C)CC3)cn1 (stereo not drawn) | 98.13
83 | CC(C)c1nnc(NC(=O)NCc2cccnc2NCCN(C)C)s1 | -11.78
84 | CCOC(=O)c1nc(COc2ccc(CC(N)=O)cc2)no1 | 100.5
85 | O=C(NCCN1CCOCC1)NCc1cccnc1-n1cccn1 | -2.618
86 | CS(=O)(=O)N1CCC(c2nnc(Cn3ccnc3)n2C2CC2)CC1 | -22.9
87 | CC(c1nc(C2CC2)no1)N1CCN(CCOCC(F)(F)F)CC1 (stereo not drawn) | 15.62
88 | Cc1ccc(F)cc1C(=O)N1CCOCC12CCCC2 | 111.7
89 | COc1ccc(CN2CC[C@H]3[C@H]2CC(=O)N3Cc2cccc(C)n2)cc1.O=C(O)C(F)(F)F.O=C(O)C(F)(F)F | 96.36
90 | CNC(=O)C1(c2cnccn2)CCCN1C(=O)c1ccc(F)cc1 (stereo not drawn) | 95.13
91 | COc1cccc(CN2CCN(C(=O)Nc3nc(C)ns3)CC2=O)c1 | -7.215
92 | CCc1nccn1C1CCCN(C(=O)c2cnn(C)c2C2CC2)C1 (stereo not drawn) | 0.8841
93 | Cc1csc(Nc2nccnc2C2CCCN2S(C)(=O)=O)n1 (stereo not drawn) | 47.35
94 | CN(C)C(=O)c1ccccc1NC(=O)N[C@@H]1c2ccccc2C[C@@H]1O | -11.76
95 | Cc1cc(C)nc(Nc2cncc(C3CCCN(S(C)(=O)=O)C3)n2)n1 (stereo not drawn) | 101.3
96 | CCCc1nc(C)cc(N2CCC3(CCC(=O)N(C4CC4)C3)CC2)n1 | -0.6506
97 | COCC(=O)N1CCc2ccc(=O)n(CC3CC3)c2CC1 | 104.1
98 | Cc1ccccc1-n1ccnc1S(=O)(=O)Cc1nsc(N(C)C)n1 | 22.74
99 | Cc1cc(C)n(CC2CN(CCOc3cccc(F)c3)CCO2)n1 (stereo not drawn) | -4.27
100 | Cc1csc2ncc(-c3ccnc(N4CCN(C)CC4)n3)c(=O)n12 | 4.781
101 | Cl.Cl.O=C([C@@H]1CSCN1)N1CCC2(CC1)CNCc1ccccc12 | -5.878
102 | Cc1nc(C(=O)N2C[C@@H]3CN(S(C)(=O)=O)CCO[C@@H]3C2)cs1 | -14.32
103 | CCSc1nnc(N2CCN(c3ccccc3)CC2)s1 | -16.68
